The panel holds about 83,000 compounds, 20% with a hit somewhere; the sample as a whole holds those more often.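 48-hour exposure, single concentration, 96-well plates; percent growth endpoint where 0 means no net growth. Active: below 10.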 Unmarked numbers belong to inactive results. Activity calls are given as the source filed them.
Assays:
Assay in all cases: NCI-60 one-dose screen, 48 h (100 = growth as untreated, 0 = no growth, -100 = all killed)
Conditions in all cases: 10 µM
NCI-H23 lung = tested on: NCI-H23 lung
NCI-H226 lung = tested on: NCI-H226 lung
NCI-H322M lung = tested on: NCI-H322M lung
HOP-62 NSCLC = tested on: HOP-62 NSCLC
NCI-H460 lung = tested on: NCI-H460 lung
HOP-92 NSCLC = tested on: HOP-92 NSCLC
NCI-H522 lung = tested on: NCI-H522 lung
A549/ATCC NSCLC = tested on: A549/ATCC NSCLC
786-0 renal = tested on: 786-0 renal
COLO 205 colon = tested on: COLO 205 colon

Structure (SMILES)	growth (NCI-H23 lung)	growth (NCI-H226 lung)	growth (NCI-H322M lung)	growth (HOP-62 NSCLC)	growth (NCI-H460 lung)	growth (HOP-92 NSCLC)	growth (NCI-H522 lung)	growth (A549/ATCC NSCLC)	growth (786-0 renal)	growth (COLO 205 colon)
O=C(Nc1ccc(Cl)c(C(F)(F)F)c1)c1cncc(C#Cc2cnc3ccc(N4CCOCC4)nn23)c1	-18.7% (active)	-32.8% (active)	6.5% (active)	11.1%	29.3%	-48.6% (active)	-11.3% (active)	16.1%	-28.5% (active)	11.9%
O=C(NO)c1ccc(CNc2nc(-c3ccccc3)c3ccccc3n2)cc1	-49% (active)	6.26% (active)	11%	0.931% (active)	4.48% (active)	-35.6% (active)	-30.9% (active)	12.3%	10.9%	-80.4% (active)
CN(CCO)c1oc(-c2ccccc2)nc1[P+](c1ccccc1)(c1ccccc1)c1ccccc1	-5.17% (active)	-11.8% (active)	19.8%	13.2%	6.61% (active)	-24.2% (active)	-9.01% (active)	22.3%	14.2%	-59.6% (active)
COC(=O)CC1CC1C1Cc2c(nc(N(C)S(C)(=O)=O)nc2C(C)C)-c2ccc(F)cc21 (stereo not given)	69.1%	78.8%	96.8%	109%	94.6%	84%	55.6%	92.3%	86%	90.8%
CC(=O)Nc1nc(-c2ccc(N3CCN(C)CC3)c(NS(=O)(=O)c3cccc4c(N(C)C)cccc34)c2)cs1	58.1%	75.5%	64.7%	69.7%	58.9%	50.6%	59.6%	71.3%	34.4%	47.4%
COc1cc2c(cc1OC)/C(=C\c1sc(Nc3ccc(O)cc3)nc1O)C(C(=O)O)=N2	47%	63.7%	53.8%	39.2%	18.2%	36.4%	-18.3% (active)	56.4%	29.1%	-30.7% (active)
CCOc1ccc(/C=N/NC(=O)Cn2nc(Cc3ccc([N+](=O)[O-])cc3)c3onc(C)c3c2=O)cc1	28.8%	-21.1% (active)	29.4%	-17.3% (active)	-9.53% (active)	-44.6% (active)	47.6%	-23.6% (active)	-79.7% (active)	53.7%
CC(=O)c1ccc(NC(=O)NCn2c(=O)[nH]c3ccccc3c2=O)cc1	103%	87.3%	93.8%	96.3%	112%	79.5%	90.2%	97.7%	102%	109%
Cc1ccc2nc(COc3ccc(C(=O)NNC(=S)NC(=O)c4ccccc4)cc3)[nH]c2c1	53.3%	60.7%	80.7%	45.4%	20.5%	80.6%	60.5%	53.9%	74.4%	84%
C=C1CCC2C3(C)COC(c4ccccc4F)OC3CCC2(C)C1C/C=C1/C(=O)OCC1O (stereo not given)	-38.8% (active)	-25.6% (active)	14.5%	-41.7% (active)	-14.6% (active)	-37.5% (active)	-72.5% (active)	-5.16% (active)	-86.8% (active)	-56.3% (active)
COc1ccc(Nc2nc(N)n(Cc3cccc(Br)c3)n2)cc1	0.552% (active)	10%	27.7%	35.1%	-17.6% (active)	-36.9% (active)	-20.9% (active)	19.6%	-9.25% (active)	-46.6% (active)
COc1cc2oc(-c3cccc(C(=O)Nc4ccc(Cl)cc4)c3)cc(=O)c2c(OCCNC(=O)CNC(=O)OC(C)(C)C)c1OC	63.8%	59.7%	71.6%	74.7%	76%	54.7%	45.7%	53.9%	76.1%	56.8%
COc1ccc(/C(C)=N/N=C2C(=O)N(C)c3ccc(Br)cc32)cc1S(N)(=O)=O	64.1%	43.6%	80.8%	36.2%	74.8%	28.1%	45.5%	86.1%	71.4%	102%
CN1CCN(c2ccc(Nc3nc(NCCCNC(=O)c4ccc(Cl)cc4)c4sccc4n3)cc2)CC1	81.9%	79.3%	91.3%	91.9%	88.9%	34.1%	103%	87.8%	-4.27% (active)	92.5%
Cc1cccc(NC(=O)CSc2nc3ccc(F)cc3c(=O)n2-c2ccc(Cl)cc2)c1C	63%	21.5%	81.6%	26.5%	57.9%	26.9%	77%	72.5%	34.7%	94.7%
CC(C)(C)c1ccc(NCc2cn(-c3ccc(C(=O)O)cc3)nc2-c2ccc(C#N)cc2)cc1	8.82% (active)	31.6%	41%	36.2%	11.6%	-3.79% (active)	57.1%	24.3%	22.8%	34.8%
O=C1CCC(N2Cc3cc(NC(=O)COc4ccccc4)ccc3C2=O)C(=O)N1 (stereo not given)	101%	48.1%	80.3%	65.7%	113%	-0.508% (active)	91%	85%	71.8%	74.6%
CO[C@@H]1CSS[C@H]1Cn1nc(-c2ccc(Oc3ccccc3)cc2)c2c(N)ncnc21	63.5%	24.7%	76.4%	111%	77.4%	57.9%	17.3%	45.7%	55.3%	61.8%
N#Cc1ccc(-c2nn(-c3ccc(C(=O)O)cc3)cc2CNc2cc(Cl)cc(Cl)c2)cc1	18.7%	47.2%	58%	41.8%	32.3%	46.8%	73.1%	53.7%	36%	109%
COc1ccc(C(=O)Nc2sc3c(c2C#N)CCC(=O)C3)cc1C(F)(F)F	-13.7% (active)	6.58% (active)	85.9%	-9.95% (active)	0.213% (active)	-30.9% (active)	-64.4% (active)	25.5%	7.91% (active)	-89.1% (active)
C#Cc1ccc(S(=O)(=O)Nc2cccc(-c3csc(NC(C)=O)n3)c2)cc1	65.2%	71.8%	98.9%	84.6%	76.7%	42.5%	56.4%	62.8%	88.2%	88.3%
Cc1ccc(-c2nc3ccc(C(=O)N=Nc4c(O)[nH]c5ccc([N+](=O)[O-])cc45)cc3[nH]2)cc1	64.6%	45.4%	105%	88.5%	103%	44.3%	78.3%	98%	85.2%	70.9%
COc1ccc(-c2nc(Nc3ccccc3S(N)(=O)=O)c3ccccc3n2)cc1	-0.0975% (active)	-43% (active)	35.1%	77.7%	-24.9% (active)	4.23% (active)	59.7%	-2.67% (active)	-16.5% (active)	75.9%
COc1cnc2c(c1)C(=O)c1c-2n(CCCNC(C)C)c(=O)c2cc(OC)c(OC)cc12	26.9%	41.4%	46.5%	16.7%	16%	60.9%	41.3%	46.6%	22.9%	39.2%
